Experimental data as given in ChEMBL document CHEMBL3988442, “University of Dundee, Small-Polar-MMV Screening Library” (2021).

Key:
[1] = target: T1, Aspartate--tRNA(Asp/Asn) ligase (Mycobacterium tuberculosis (strain ATCC 25618 / H37Rv)) (UniProt P9WFW3); test: Assay for Asp RNA synthetase-1 from Mycobacterium tuberculosis; assay type: functional; set-up: scale not given: direction of the effect not stated beside the values; conditions: 30 µM; note: in the data most compounds retested in dose-response had high values
T1 sequence (whole entry): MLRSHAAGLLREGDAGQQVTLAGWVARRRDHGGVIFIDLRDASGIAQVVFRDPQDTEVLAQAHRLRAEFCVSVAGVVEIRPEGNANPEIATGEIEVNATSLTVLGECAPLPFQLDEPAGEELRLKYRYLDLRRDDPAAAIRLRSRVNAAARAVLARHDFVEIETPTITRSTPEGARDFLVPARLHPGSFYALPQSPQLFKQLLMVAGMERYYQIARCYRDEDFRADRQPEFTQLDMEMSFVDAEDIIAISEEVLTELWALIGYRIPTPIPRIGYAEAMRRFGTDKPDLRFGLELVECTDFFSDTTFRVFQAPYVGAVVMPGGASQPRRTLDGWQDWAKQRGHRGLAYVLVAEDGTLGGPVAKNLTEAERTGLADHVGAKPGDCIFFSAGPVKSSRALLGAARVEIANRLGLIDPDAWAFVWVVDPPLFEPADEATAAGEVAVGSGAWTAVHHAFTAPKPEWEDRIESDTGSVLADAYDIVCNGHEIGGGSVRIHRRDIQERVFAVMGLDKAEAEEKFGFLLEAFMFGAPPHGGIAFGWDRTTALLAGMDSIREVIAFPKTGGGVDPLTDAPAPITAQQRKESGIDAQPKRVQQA

[2] = target: Shiga toxin 2 (Escherichia coli O157:H7) (UniProt P09385+P09386); test: E. coli 0.157:H7 Shiga Toxin SOP - stx2 screening assay; assay type: functional; set-up: scale not given: direction of the effect not stated beside the values; conditions: 30 µM

Row | Compound | Percent Effect [1] [%] | Percent Effect [2] [%]
1 | O=C(NCc1ccccc1CN1CCC(O)CC1)Nc1ccncc1 | -0.167 | -42
2 | Cc1[nH]c2ccccc2c1-c1ccnc(NCCN2CCOCC2)n1 | 7.28 | -44.9
3 | Cc1cc(C(=O)N2CCCC2Cn2nc(C)cc2C)on1 (centres undefined) | 0.681 | 20
4 | Cn1nc(C(=O)N2CCCCC2c2nc3cc(F)ccc3[nH]2)ccc1=O (centres undefined) | -2.79 | -1.06
5 | Cn1nnc2c1CCN(CC1CC1)C2COCc1ccccc1 (centres undefined) | 1.84 | 0.25
6 | CCn1ccnc1CN(C)C1CCCN(CCc2ccccc2)C1 (centres undefined) | -0.476 | -36
7 | CCN1CCCC(CNC(=O)C2(c3cccc(Cl)c3)CC2)C1 (centres undefined) | 4.29 | -31.2
8 | CNC(=O)[C@@H]1C[C@H]2CN(Cc3ccco3)C[C@H]2N1C | 1.3 | -1.93
9 | CCN(CC)CCNC(=O)c1nn(CC)cc1Cl | -6.16 | -57
10 | CC(C)NC(=O)C1CN(C(=O)c2ccc(F)cc2)CC12CCOCC2 (centres undefined) | 0.581 | -56
11 | CCOc1ccc(C(C)NC(=O)N2CCC(C(N)=O)CC2)cc1OC (centres undefined) | -0.725 | 10.2
12 | Cc1nc(C2CCN(C(=O)CO)CC2)cc(N2CCOCC2)n1 | -1.91 | 17.7
13 | Cc1cnc(CN(C)C2CCN(CCc3cnn(C)c3)C2)o1 (centres undefined) | -2.22 | 9.7
14 | Cc1cc(C)n(CC2CCCN2C(=O)c2cccc3[nH]ncc23)n1 (centres undefined) | -2.45 | -17.6
15 | O=C(Cc1ccccn1)N1CCC2(CC1)CC(Oc1ccccn1)CO2 (centres undefined) | -3.87 | -3.37
16 | Cc1nc(C(=O)N2CCCC(c3cccc(-n4ccnc4)n3)C2)co1 (centres undefined) | -0.67 | 3.79
17 | Cc1nc(C)n(C2CCCN(C(=O)c3sccc3C3CC3)C2)n1 (centres undefined) | -3.11 | 10.4
18 | O=C(c1cnccn1)N1CCN2C[C@H](OCc3ccccn3)C[C@H]2C1 | 4.4 | -7.9
19 | CC(C)Cc1noc(CN2CCN(CCO)CC2)n1 | -3.95 | 25.7
20 | CCOCC(O)CN1CCN(C(=O)CC(C)(C)C)CC1 (centres undefined) | -3.73 | 14.9
21 | CCC1=N[C@@]2(CC[C@@H]3CN(C(=O)NCc4ccccc4)C[C@@H]32)C(=O)N1C | 2.18 | 3.06
22 | C1CC(CN2CCO[C@H]3[C@H](OCC4CC4)CC[C@@H]32)CCO1 | 0.999 | -6.68
23 | Cn1ncc2c1C(COCC1CC1)CN(Cc1ccoc1)C2 (centres undefined) | -4.51 | -1.73
24 | CCOC(=O)[C@]12CCCN(Cc3ccco3)C[C@H]1CN(CCN(C)C)C2 | 4.07 | -6.83
25 | COc1ccc2c(O)c(NC(=O)NCC3CC3)cnc2c1 | 1.09 | -13.7
26 | CN(C)C(=O)N1C[C@H](Oc2ccccn2)[C@H]2OCCC[C@H]21 | 2.67 | -3.38

Row | Compound | Percent Effect [1] [%] | Percent Effect [2] [%]
27 | COCC(=O)N(C)Cc1cccc(Cl)c1 | -0.779 | -8.03
28 | Cc1cnccc1CN1C[C@@H](O)[C@H](Oc2ccccc2)C1 | 0.283 | -4.47
29 | CC(C)c1n[nH]c(C(=O)Nc2ccncc2)c1Br | -4.8 | 4.1
30 | Cc1cc(C)n(CC2CCCN2C(=O)Cc2c(C)noc2C)n1 (centres undefined) | 7.79 | 9.09
31 | CCc1nc(CN2CCCN(c3nc4ccccc4o3)CC2)no1 | 5.41 | -69.6
32 | CCCOc1cc(CNC(=O)Nc2cccnc2N2CCCC2)ccn1 | 1.75 | -9.71
33 | COCC(=O)N1CCN(C(=O)c2scnc2C)CC1 | -5.75 | -11
34 | CN(C)CC1CSCCCN1C(=O)c1ccc(=O)[nH]c1 (centres undefined) | 0.539 | 3.65
35 | Cc1cccc(-c2[nH]ncc2CNCC2CCN(CC(C)O)CC2)c1 (centres undefined) | 4.15 | 20.1
36 | O=C(CCc1cccs1)N1CCC(N2CCNC2=O)CC1 | -2.08 | -4.13
37 | Fc1ccc(CN2CCC(c3n[nH]c4ncccc34)CC2)cc1F | 5.4 | 15.2
38 | CC(C)N(Cc1nc2c(cnn2C)c(=O)[nH]1)c1ccccc1 | -2.77 | 3.48
39 | CCn1ccnc1CN1CCCN(C(=O)Cn2nc(C)cc2C)CC1 | 3.14 | 8.68
40 | CCOc1ccnc(N2CCN(C(=O)C(C)(C)C#N)CC2)n1 | 4.55 | 37.3
41 | CCOC(C)c1nc(CN2CCC(CNC(C)=O)CC2)cs1 (centres undefined) | -2.51 | 3.11
42 | CC(Nc1cccc(CN2CCOC2=O)c1)C(=O)NC(N)=O (centres undefined) | -3.68 | -7.19
43 | Cc1cc(C)n(C2CN(CC(=O)NCC(C)(C)N3CCOCC3)C2)n1 | -2.72 | -13.3
44 | NC[C@H]1CC[C@H](C(NC(=O)c2ccccn2)c2ccccn2)CC1 (some centres undefined) | 1.43 | 17
45 | Cc1cnn(CC2CCCN2C(=O)CCCc2nc(C)no2)c1 (centres undefined) | -0.389 | -14.7
46 | Cc1noc(C)c1C(=O)N1C[C@H]2CCC[C@@]2(COc2ccccn2)C1 | 4.65 | 2.11
47 | C[C@@H]1CN(C(=O)c2cnc(C3CC3)nc2)CC[C@@]1(O)C1CCOCC1 | 1.53 | 0.847
48 | Cc1nc(Nc2nccs2)cc(C2CCCN2C2CCOCC2)n1 (centres undefined) | -3.08 | 3.58
49 | COc1ccccc1CC(=O)N1CC[C@@]2(CCCO2)[C@@H](OC)C1 | 4.54 | 52.7
50 | CC(C)(C)NC(=O)CNC(=O)CCc1ccccc1Br | 0.279 | -3.39
51 | O=C(c1cc(Cl)c2c(c1)OCO2)N1CCCC(n2ccnc2)C1 (centres undefined) | -1.93 | 4.72
52 | CC1=Nc2c(c(=O)[nH]n2C(C)C)C(c2cccs2)S1 (centres undefined) | 7.78 | 5.29

Row | Compound | Percent Effect [1] [%] | Percent Effect [2] [%]
53 | Cc1nc(C2CCN(C(=O)c3cccnc3)CC2)c2sccn12 | 2.04 | -14.1
54 | COCCNC(=O)CCc1c(C)nn(-c2nc(C)c(C)c(=O)[nH]2)c1C | -1.79 | -2.84
55 | Cc1ncccc1O[C@H]1CCN(C(=O)Cc2cccs2)CC[C@@H]1O | -2.28 | -7.15
56 | COc1ccc(C(N)c2cccc(S(C)(=O)=O)c2)cc1 (centres undefined) | -2.54 | -7.65
57 | Cc1cccc(C2(CNC(=O)CCNS(C)(=O)=O)CCCC2)c1 | -6.94 | -8.2
58 | COc1ccc(CN2CCC3(CC(Nc4ccncn4)C3)C2)c(OC)c1 (centres undefined) | -0.368 | -11.8
59 | CCOC1CCCN(C(=O)c2cnc3c(cnn3C3CCCC3)c2)C1 (centres undefined) | 2.51 | 15.6
60 | c1cncc(OCc2nnn3c2CN(Cc2ccsc2)CCC3)c1 | -0.204 | -23
61 | CCCOc1cc(C)ccc1NC(=O)NCCC(=O)N(C)C | 2.21 | -4.42
62 | CS(=O)(=O)N1CCN(CC(O)COc2ccc(F)cc2)CC1 (centres undefined) | 1.99 | 26.7
63 | CC(C)c1n[nH]c(C(=O)Nc2cc[nH]n2)c1Br | -4.43 | 13.3
64 | CCOC(C)c1nc(CN2CCN(c3nccc(C)n3)CC2)cs1 (centres undefined) | -0.859 | -1.8
65 | O=C1CC[C@H]2CN(Cc3ccc(Cl)s3)CC[C@H]2N1CCc1c[nH]cn1 | 0.912 | -115
66 | COCCCn1ccnc1-c1cnc(OC)nc1 | 2 | -0.356
67 | COc1ncccc1CNc1cc(N2CCCC2CO)ncn1 (centres undefined) | -0.88 | -26.2
68 | Cc1ccccc1OCCC(=O)N1CCCC(n2cncn2)C1 (centres undefined) | -3.32 | 2.85
69 | Cc1cnn(C2CCCN(C(=O)CCCNc3ncccn3)C2)c1 (centres undefined) | 1.18 | 20.6
70 | CCCOCC(=O)NS(=O)(=O)c1ccc2c(c1)OCCCO2 | 1.8 | 17.6
71 | Cc1cnn(C2CCCN(C(=O)CCc3nccs3)C2)c1 (centres undefined) | -2.71 | 20
72 | Clc1snnc1CN1CCCC(Cn2cncn2)C1 (centres undefined) | -2.43 | -33
73 | CCN(Cc1ccco1)C(=O)c1cc(OC)c2c(c1)OCCO2 | 3.71 | -2.41
74 | Cc1cnc2n(c1=O)CC(C(=O)NC1CC1)CS2 (centres undefined) | -3.65 | 0.421
75 | COc1cccc(C(=O)N2CCCCC2CNC(N)=O)c1 (centres undefined) | 3.2 | 26.9
76 | Cc1ncsc1CCC(=O)NCc1cc2n(n1)CCN(C(=O)N(C)C)C2 | -4.32 | -29.5
77 | CC(O)CN1CCN(C(=O)CN(C)c2cnccn2)CC1 (centres undefined) | 4 | -8.23
78 | O=C(N1CCCC1)N1CCN(CC2CC2)c2ncccc2C1 | 3.25 | -4.59

Row | Compound | Percent Effect [1] [%] | Percent Effect [2] [%]
79 | Cc1nc(C)n(CC2CN(Cc3cccnc3)CCO2)n1 (centres undefined) | 5.17 | 26.5
80 | CCc1nc(NCCCOC)c2c(n1)c(C)nn2C | -8.39 | -21.6
81 | COc1cccc(CN2CCOC(Cn3nc(C)cc3C)C2)c1 (centres undefined) | 1.48 | -0.88
82 | COc1cc(CNCc2ccnc(N3CCOCC3)c2)cc(Cl)c1OC | 6.73 | 24.1
83 | Cc1cc(C2CCCN(C(=O)CN3CCN(C)CC3)C2)n[nH]1 (centres undefined) | -0.728 | 13.2
84 | Cc1cc(NC(=O)C(c2cccc(F)c2)N2CCOCC2)ccn1 (centres undefined) | 5 | -6.3
85 | CNC(=O)CS(=O)(=O)C1CCN(S(=O)(=O)c2c(F)cccc2F)CC1 | -1.03 | -5.55
86 | Cc1cc(-c2nnn(CCC(N)=O)n2)ccc1F | -0.912 | -20.8
87 | CCc1ccc(C(=O)N2CCN(CCS(C)(=O)=O)CC2)o1 | -3.52 | 24.9
88 | O=C(CCc1ccc(=O)[nH]n1)N1CCCC(COc2ccc(F)cc2)C1 (centres undefined) | 3.84 | 6.15
89 | CN(Cc1ccccn1)C1CC2(CCN(Cc3cccnc3)CC2)C1 | -2.75 | -14.8
90 | CNc1cc(N2CCCC2CNCc2ccccn2)ncn1 (centres undefined) | 1.56 | -35.2
91 | COC[C@]12COC[C@H]1CN(Cc1cc(OC)cc(OC)c1)C2 | -1.51 | -6.3
92 | Cc1ccc(CN(Cc2ccccn2)C2CC(C)(C)NC(C)(C)C2)s1 | -5.4 | 15.6
93 | O=C(NCC1CC1)[C@@H]1CCO[C@@H]2CCN(Cc3ccco3)C[C@H]21 | 7.48 | -6.74
94 | COc1ccc(Oc2cncc(C3CCCN3C(C)=O)n2)cc1 (centres undefined) | 0.194 | -6.98
95 | COc1ccc2cc(C(=O)N3CCCCC3CC(N)=O)[nH]c2c1 (centres undefined) | -1.12 | 4.87
96 | COCCNC(=O)Cn1nc(C(C)C)c2cnn(C(C)(C)C)c2c1=O | -1.87 | 5.6
97 | Cc1cc(C(N)=O)ccc1NC(=O)c1nc(N2CCCC2)ncc1Cl | 1.84 | -35.5
98 | NC(=O)c1nc(COc2ccc3c(c2)OCO3)no1 | -0.145 | -76.3
99 | O=C(NCC1CC1)C1CN(C(=O)c2cccs2)CC12CCOCC2 (centres undefined) | 5.88 | 0.242
100 | CCn1ncnc1C1CC(=O)NCc2nc3ccccn3c21 (centres undefined) | -2.72 | 2.83
101 | CCn1nc(C)c2nnn(CC(=O)Nc3c(C)cccc3C)c(=O)c21 | -2.79 | -11.8
102 | CC(NCc1ccc(Cl)o1)c1nnc2n1CCCC2 (centres undefined) | -3.67 | -31
